# An excerpt weighted towards active compounds, which were near 2.9% of everything screened.
# Rev-erbA mod = modulators of Rev-erb alpha DNA binding, primary screen, biochemical, FITC-DNA, fluorescence polarization, uHTS; Nuclear receptor subfamily 1 group D member 1 (Homo sapiens), P20393; Rev-erbα–FITC-DNA binding, 90 min; activity, % at 10 µM; 370,000 tested, 0.79% active;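 active = activity above about 14%, limit read from the data; passing the limit was not always enough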;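 also: 0% = DMSO wells with 35 nM protein and 100% = DMSO wells with 750 nM protein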
# Target sequence (P20393 whole entry, looked up): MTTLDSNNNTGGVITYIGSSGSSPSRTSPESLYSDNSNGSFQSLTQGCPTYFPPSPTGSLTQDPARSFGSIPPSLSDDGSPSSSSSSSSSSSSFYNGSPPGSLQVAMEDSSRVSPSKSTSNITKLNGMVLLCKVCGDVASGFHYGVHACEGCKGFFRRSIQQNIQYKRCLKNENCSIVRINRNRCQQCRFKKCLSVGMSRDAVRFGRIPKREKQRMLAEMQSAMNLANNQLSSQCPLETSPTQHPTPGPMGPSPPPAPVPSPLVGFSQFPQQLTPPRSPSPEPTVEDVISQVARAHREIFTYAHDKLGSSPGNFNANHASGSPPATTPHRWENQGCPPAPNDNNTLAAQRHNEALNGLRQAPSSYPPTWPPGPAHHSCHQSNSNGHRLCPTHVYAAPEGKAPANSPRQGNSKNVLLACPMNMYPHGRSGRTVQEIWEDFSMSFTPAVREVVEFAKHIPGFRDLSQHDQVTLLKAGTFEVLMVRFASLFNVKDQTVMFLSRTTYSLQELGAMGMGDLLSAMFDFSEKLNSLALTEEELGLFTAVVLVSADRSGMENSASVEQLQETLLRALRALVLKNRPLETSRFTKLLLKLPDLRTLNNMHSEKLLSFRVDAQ
# EP2 modulator = EP2 receptor modulators, cAMP readout, primary screen, cell-based, HTRF cAMP, PGE2 stimulation; 260,000 tested, 0.83% active; AID 940, 2007; induction, % at 25 µM; EP2-expressing cells, cAMP HTRF FRET, PGE2 co-stimulation;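 active = compounds whose cAMP rise, as percent of the full-agonist control response, exceeds 60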;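 also: rat C6 glioma line stably carrying human EP2 under a CMV promoter; the protocol text gives 20 µM as final concentration; 100% = response of wells given 1 µM PGE2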
# SKN-1 block = suppressors of acrylamide-induced Pgst-4::GFP reporter in worms, primary screen, SKN-1 inhibitor project, whole organism, uHTS, GFP/RFP fluorescence ratio, strain VP596; C. elegans VP596 Pgst-4::GFP/RFP ratio, 24 h; inhibition, % at 21.8 µM; 360,000 tested, 0.49% active;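 active = interference check ratio from 0.5 to 1.5 plus GFP to RFP signal ratio inhibition reaching or exceeding a fixed threshold, cut at about 30% in these data, passing the limit was not always enough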
# PGE2 EP2 inh = human EP2 receptor antagonists, primary screen, TR-FRET cAMP, C6 glioma cells; C6 glioma cells expressing human EP2; cells stimulated with saturating PGE2; inhibition, % at 25 µM; Prostaglandin E2 receptor EP2 subtype (Homo sapiens), P43116; 260,000 tested, 0.52% active;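 active = percent inhibition above 40 after rounding to a whole number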;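 also: rat C6 glioma host cells with rolipram phosphodiesterase inhibitor present; the protocol text gives 20 µM as final concentration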
# RAM network inh = inhibitors of the yeast RAM network, primary screen, dse1pr::URA3 reporter, 5-FOA selection. AID 868, 2007. inhibition, % at 50 µM. 190,000 tested, 1.8% active. S. cerevisiae dse1pr::URA3 reporter, 5-FOA growth OD615, 2 d; analog-sensitive cbk1-as2 kinase mutant strain;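 active = inhibition above a set limit, 3 SD over mean compound inhibition, cut at about 8.4% in these data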;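 also: 0% = DMSO-only wells with no growth and 100% = 10 µM 1-NA-PP1 full growth; inhibition rescues growth on 5-FOA so higher OD means more RAM inhibition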
# PG9 binder = binders of HIV-1 gp120 antibody PG9, primary screen, biochemical, TR-FRET; AID 624416, 2012; TR-FRET gp120-PG9 antibody binding; inhibition, % at 6.7 µM; 360,000 tested, 0.43% active; in the data active = inhibition above about 8.5%
# PG9 binder conf = binders of anti-gp120 antibody PG9, confirmation, biochemical, TR-FRET | 1,500 tested, 90% active | TR-FRET PG9 antibody binding | inhibition, % at 6.7 µM | AID 651571, 2012 | shares compounds with PG9 binder; in the data active = inhibition above about 9%
# PGV04 Ab binding = binders of control antibody PGV04, counter-screen for PG9 antibody binder project, biochemical, TR-FRET, distinct HIV envelope site; shares compounds with PG9 binder; TR-FRET PGV04 antibody-gp120 binding; inhibition, % at 6.7 µM; 1,500 tested, 95% active; AID 651604, 2012; in the data active = inhibition above about 9.5%
# PG9 bind DR = small-molecule binders of antibody PG9, dose response, biochemical, TR-FRET, HIV-1 gp120 antibody | IC50, µM | shares compounds with PG9 binder | AID 651848, 2012 | TR-FRET PG9 antibody-gp120 binding inhibition | 95 tested, under 10 active; in the data active = IC50 below about 10 µM
# PGV04 DR counter = binders of control antibody PGV04, dose response, counter-screen for PG9 antibody binder project, biochemical, TR-FRET, distinct HIV envelope site; shares compounds with PG9 binder; TR-FRET binding to control antibody PGV04; IC50, µM; 95 tested, 20% active
# PG126 DR counter = binders of control antibody PG126, dose response, counter-screen for PG9 antibody binder project, biochemical, TR-FRET, distinct HIV envelope site; shares compounds with PG9 binder; TR-FRET binding to antibody PG126, counterscreen; IC50, µM; 95 tested, 20% active; AID 651939, 2012
# An asterisk follows results filed as active; i = inactive; x = no result given. Rule as the data show it, unless noted: active = IC50 below about 9 µM; inactive = the rest.
SMILES,Rev-erbA mod,EP2 modulator,SKN-1 block,PGE2 EP2 inh,RAM network inh,PG9 binder,PG9 binder conf,PGV04 Ab binding,others
CC(=O)Nc1ccc(Br)c2ccccc12,-1,21,2,10,4,11*,22*,23*,
COc1cccc(-n2nnnc2SCC(=O)Nc2ccc(C(C)=O)cc2)c1,14,-6,23,3,0,16*,24*,39*,
COc1ccc(C(=O)COC(=O)c2ccc(-n3cnnn3)cc2)c(OC)c1,14,x,1,x,x,24*,36*,44*,
CCc1ccc(OCC(=O)OCC(=O)c2ccc3c(c2)NC(=O)CO3)cc1,16,-8,5,3,3,15*,24*,33*,
Cc1ccc2cc(C(c3nnnn3Cc3ccccc3)N(C)C3CCCCC3)c(=O)[nH]c2c1C (stereo not drawn),x,-4,x,14,x,x,x,x,
Cc1ccc(Cn2c(C3CCCN3c3nc(-c4cc(Cl)c(N)c(Cl)c4)cs3)nc3cc(Cl)c(Cl)cc32)cc1 (stereo not drawn),-4,x,-16,16,x,9.7*,14*,22*,
COc1ccc2cc(Br)ccc2c1CC(=O)NC(C)(C)C,5,29,4,15,4,13*,21*,25*,
CCC1C(=O)C(CC)C(c2ccccc2)NC1c1ccccc1 (stereo not drawn),6,x,15,x,x,-1,x,x,
COc1ccc(Br)cc1-c1nc(CCl)cs1,6,63*,14,30,4,10*,16*,20*,
COc1ccc(Nc2nc(C)nc3c2oc2ccccc23)c(OC)c1,7,x,11,x,x,13*,15*,22*,
COc1ccc(CCn2c(-c3ccccc3)nc3c(c(=O)c4ccccc4n3C)c2=O)cc1,8,1,x,13,3,1,x,x,
CCOc1ccc(C(=O)OCC(=O)NCCNC(=O)COC(=O)c2ccc(OCC)cc2)cc1,-1,x,3,x,x,9.1*,14*,17*,
COc1ccc(-c2noc(CCC(=O)NCC3CCCO3)n2)cc1OC (stereo not drawn),0,x,8,x,x,11*,4,7,
O=C(NCCCN1CCOCC1)/C(=C/c1ccc(-c2cccc([N+](=O)[O-])c2)o1)NC(=O)c1ccccc1,-3,x,14,x,x,-7,x,x,
COc1ccccc1NC(=O)c1ccc(NC(=O)Cc2n[nH]c(=O)c3ccccc23)cc1,4,-15,4,14,x,11*,12*,18*,
COC(=O)COc1ccc(NC(=O)Cn2nc(-c3ccccc3)c3ccccc3c2=O)cc1,2,-22,-2,4,1,1,x,x,
O=C(Nc1nc(=O)c2ccccc2s1)c1ccccc1,23,-16,-24,20,6,29*,51*,69*,
COc1cccc(OCCSc2nc3ccccc3c(=O)[nH]2)c1,21,41,9,3,3,24*,23*,31*,
Cc1nc(SCC(=O)Nc2cc(C(N)=O)cc(C(N)=O)c2)c2c(C)c(C)sc2n1,8,-14,-3,14,x,11*,18*,36*,
O=C(CSc1nc(-c2ccccc2)nc2ccccc12)Nc1cccc(C(=O)O)c1,-3,51,4,12,1,16*,15*,22*,
COc1ccc2nc3sc(C(=O)N4CCCC(C)C4)c(N)c3cc2c1 (stereo not drawn),x,-110,x,15,x,x,x,x,
Cc1ccc(C)c(NC(=O)CN(C)C(=O)c2cc3c(s2)CCCCC3)c1,2,x,6,x,x,11*,16*,22*,
Oc1ccccc1C1=NCCNC(C(F)(F)F)=C1,0,0,3,10,1,3,x,x,
CCOC(=O)c1c(/N=C/c2cc([N+](=O)[O-])ccc2O)sc(C)c1C,4,-9,-1,5,-1,-5,x,x,
CC(=O)OCCCN1C(=O)c2cccc3c(Cl)ccc(c23)C1=O,x,39,x,34,x,x,x,x,
Cc1nc2ccc(C(=O)OCc3nnc(-c4ccccc4)o3)cc2nc1C,3,x,-12,x,x,-1,x,x,
COc1ccccc1C1C(C(=O)c2cc3ccccc3o2)=C(O)C(=O)N1CCN(C)C (stereo not drawn),2,39,-18,31,1,13*,24*,34*,
CC(=O)c1cc2c(cc1NS(=O)(=O)c1ccc(Br)cc1)OCO2,x,-10,x,7,x,x,x,x,
COc1ccc(CNC(=O)C2CCN(S(=O)(=O)c3ccc(OC)c(OC)c3)CC2)cc1,x,-12,x,5,x,x,x,x,
